Reference: a collection of fitness landscapes (doi:10.1016/j.celrep.2020.107928)
Whole data set: some 81,000 sequences, median “one-hybrid fitness for binding parS DNA” near -0.17, cut for the highest 2% near 0.51. Shown is part of a subset that was picked to be rich in the highest values.

B1: Caulobacter ParB omega fusion; a variant is named by its letters at X, in order, B8GW30 (parent)
chain: MESVVVGEPGMSEGRRGLGRGLSALLGEVDAAPAQAPGEQLGGSREAPIEILQRNPDQPRRTFREEDLEDLSNSIREKGVLQPILVRPSPDTAGEYQIVAGERAWRAAQRAGLKTVPIMVRELDDLAVLEIGIIENVQRADLNVLEEALSYKVLMEKFERTQENIAQTIGKSXSHVANXMRLLXLPDEVQSYLVSGELTAXHARAIAAAADPVALAKQIIEGGLSVRETEALARKAPNLSAGKSKGGRPPRVKDTDTQALESDLSSVLGLDVSIDHRGSTGTLTITYATLEQLDDLCNRLTRGI

Variants of: B1
Test: one-hybrid fitness for binding parS DNA (scaled: cognate 1, non-cognate 0); higher = stronger binding
Conditions: with parS DNA site
Method in brief: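 Bacterial one-hybrid selection in E. coli USO rpoZ- hisB- pyrF- with a HIS3 reporter carrying the site 19 bp from the promoter, screening Caulobacter ParB libraries with four specificity codons randomised (NNS). Cells grew 48 hours at 37°C on M9-minus-histidine plus 0.1 mM IPTG and 5 mM 3-AT. Plasmids before and after selection were Illumina-sequenced, three replicate libraries pooled, and variants under 10 reads dropped. Fitness is the log change in variant-to-wild-type read ratio, rescaled to cognate 1, non-cognate 0.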

Variant	one-hybrid fitness for binding parS DNA
EPPR	≤ 0.2
HSQW	≤ 0.2
LRNA	≤ 0.2
RARE	≤ 0.2
HIDW	≤ 0.2
TFRF	≤ 0.2
GVCA	≤ 0.2
RSYP	≤ 0.2
RSYS	1.01
RPIS	≤ 0.2
RSIS	0.887
RSPS	0.541
RCIP	0.228
RCIS	1.01
RSPN	≤ 0.2
RSID	≤ 0.2
RSYH	≤ 0.2
RSIP	≤ 0.2
RSPP	≤ 0.2
TPAQ	≤ 0.2
CKSG	≤ 0.2
LRFF	≤ 0.2
RCPS	0.88
RCPH	≤ 0.2

Variant	one-hybrid fitness for binding parS DNA
RPPS	≤ 0.2
WVLG	≤ 0.2
AQAH	≤ 0.2
QPQI	≤ 0.2
RNRH	≤ 0.2
RNYD	≤ 0.2
RNPC	0.358
RNYC	0.719
RNRC	0.893
RNRD	≤ 0.2
RNLC	0.736
RNLR	≤ 0.2
RNIC	0.523
RNYN	0.235
RNIP	≤ 0.2
RNLK	≤ 0.2
VAHC	≤ 0.2
TAIS	≤ 0.2
PGSI	≤ 0.2
MKSG	≤ 0.2
AHRN	≤ 0.2
SQMR	≤ 0.2
IRKE	≤ 0.2
RNGF	≤ 0.2

Variant	one-hybrid fitness for binding parS DNA
RNSF	≤ 0.2
RNSR	≤ 0.2
RNGC	0.769
RNHY	0.361
RNCC	0.704
RNCR	≤ 0.2
RNGK	≤ 0.2
RNHQ	≤ 0.2
RNCY	0.235
RNHC	0.798
RNSC	0.848
QDYV	≤ 0.2
VSHT	≤ 0.2
KTMS	≤ 0.2
EVAF	≤ 0.2
RNWC	0.569
RNWR	≤ 0.2
DNWC	≤ 0.2
RNQD	≤ 0.2
RNQC	0.82
RNQN	0.284
TLDS	≤ 0.2
ARHI	≤ 0.2
RLVD	≤ 0.2

Variant	one-hybrid fitness for binding parS DNA
RLKR	≤ 0.2
RLVT	0.844
RLKK	≤ 0.2
RLVP	≤ 0.2
RLKT	0.799
PSIF	≤ 0.2
TTMY	≤ 0.2
IRGH	≤ 0.2
RNET	0.498
RNDF	≤ 0.2
RNNT	0.785
RNDT	0.562
RNNY	0.434
RNNE	≤ 0.2
PRSW	≤ 0.2
AEDR	≤ 0.2
SKLC	≤ 0.2
RKAA	0.62
NKAA	≤ 0.2
RKFA	0.549
DKAA	≤ 0.2
HLVN	≤ 0.2
EADC	≤ 0.2
NFLC	≤ 0.2

Variant	one-hybrid fitness for binding parS DNA
RFQY	0.462
RFQC	0.925
DFRC	≤ 0.2
RFRP	≤ 0.2
DFLC	≤ 0.2
RFWC	0.697
DFQC	≤ 0.2
RFLC	0.85
RFWR	≤ 0.2
RFRC	0.969
RFWF	≤ 0.2
SDQF	≤ 0.2
ENRG	≤ 0.2
CYNT	≤ 0.2
LSAC	≤ 0.2
TCKK	≤ 0.2
CTYA	≤ 0.2
TRDK	≤ 0.2
RFCD	≤ 0.2
NFHC	≤ 0.2
NFCC	≤ 0.2
RFHC	0.925
RFSC	0.935
DFYC	≤ 0.2

Variant	one-hybrid fitness for binding parS DNA
RFCC	0.87
RFSD	≤ 0.2
RFYC	0.867
DFHC	≤ 0.2
DFSC	≤ 0.2
RFYN	0.357
WVLH	≤ 0.2
GNCC	≤ 0.2
TRHF	≤ 0.2
VVNG	≤ 0.2
TLTV	≤ 0.2
PSGP	≤ 0.2
WTLF	≤ 0.2
RFVS	0.892
RFKH	0.252
RFVH	≤ 0.2
RFKN	0.441
RFKS	0.9
RFVD	≤ 0.2
VTDM	≤ 0.2
VYTF	≤ 0.2
PGDI	≤ 0.2
KILR	≤ 0.2
RKAD	≤ 0.2

Variant	one-hybrid fitness for binding parS DNA
RKFP	≤ 0.2
RKFS	0.927
RKAS	0.832
RKAP	≤ 0.2
RKFN	0.295
QHMA	≤ 0.2
SVPY	≤ 0.2
WRWT	≤ 0.2
FLPQ	≤ 0.2
WSPS	≤ 0.2
QVPW	≤ 0.2
RLAS	1
RLFS	1.03
RLAH	≤ 0.2
RLFN	0.395
RLFD	≤ 0.2
RLAP	≤ 0.2
HRSG	0.277
QDER	≤ 0.2
QMYS	≤ 0.2
YWTY	≤ 0.2
IAWK	≤ 0.2
PACN	≤ 0.2
RQKT	0.819

Variant	one-hybrid fitness for binding parS DNA
RQVP	≤ 0.2
RQKF	0.328
RQKQ	≤ 0.2
RQVH	≤ 0.2
RQVT	0.678
FSNE	≤ 0.2
TTGM	≤ 0.2
ILAP	≤ 0.2
ELIG	≤ 0.2
HFGL	≤ 0.2
DNSG	≤ 0.2
DNPA	≤ 0.2
RHIT	0.581
RSIT	0.628
RHPT	0.336
RCIT	0.78
RSPT	0.372
RGIT	0.278
RPIT	≤ 0.2
RHIH	≤ 0.2
REIT	≤ 0.2
YPCV	≤ 0.2
ALRC	≤ 0.2
TRWA	≤ 0.2

Variant	one-hybrid fitness for binding parS DNA
AHIG	≤ 0.2
RVWC	0.963
RVGF	0.254
RVSD	≤ 0.2
RVQK	≤ 0.2
RVQC	0.983
RVSC	0.977
RVGM	0.306
RVSH	≤ 0.2
RVWM	0.344
RVGC	0.934
RVQM	0.278
RVWY	0.49
PWHI	≤ 0.2
EAGG	≤ 0.2
TACV	≤ 0.2
YPGR	≤ 0.2
TVMC	≤ 0.2
GENW	≤ 0.2
CIYR	≤ 0.2
METI	≤ 0.2
RVLC	0.958
RVCP	≤ 0.2
RVLF	0.259

Variant	one-hybrid fitness for binding parS DNA
RVYQ	≤ 0.2
RVCN	0.438
RVYC	0.991
RVYM	0.314
RVCC	0.966
RVRP	≤ 0.2
RVRH	0.203
RVRC	0.851
RVLK	≤ 0.2
MFWG	≤ 0.2
QASK	≤ 0.2
RCDK	≤ 0.2
QSQF	≤ 0.2
PAVG	≤ 0.2
THLD	≤ 0.2
KYFM	≤ 0.2
RVHY	0.481
RVHM	0.314
RVHC	0.965
LVSM	≤ 0.2
LKVQ	≤ 0.2
LEMF	≤ 0.2
FCHS	≤ 0.2
SKPK	≤ 0.2

Variant	one-hybrid fitness for binding parS DNA
RMIM	0.324
RMIC	0.926
RMPC	0.725
RMIL	≤ 0.2
RMPF	≤ 0.2
RSPC	0.421
RMPP	≤ 0.2
RPPC	≤ 0.2
RCPC	0.698
EAKD	≤ 0.2
TVNA	≤ 0.2
CNTL	≤ 0.2
RLVS	1.03
RLVH	0.223
RLKN	0.458
RLKS	0.851
RLKD	≤ 0.2
RLVN	0.4
AHEK	≤ 0.2
MWPC	≤ 0.2
LAAP	≤ 0.2
QDYS	≤ 0.2
QTCI	≤ 0.2
PSAR	≤ 0.2

Variant	one-hybrid fitness for binding parS DNA
HTSF	≤ 0.2
AANC	≤ 0.2
RVPQ	≤ 0.2
RVPG	0.691
RVIK	≤ 0.2
RVIG	0.904
RVIM	0.261
RVPR	≤ 0.2
HAGS	≤ 0.2
VNPV	≤ 0.2
WRYW	≤ 0.2
TQTI	≤ 0.2
FACF	≤ 0.2
RMPN	0.262
RMIS	0.997
RMID	≤ 0.2
RMPS	0.889
RMIN	0.327
RMPD	≤ 0.2
FTGR	≤ 0.2
QRNV	≤ 0.2
PRGY	≤ 0.2
VCNT	≤ 0.2
KCVG	≤ 0.2

Variant	one-hybrid fitness for binding parS DNA
DLRC	≤ 0.2
PRLY	≤ 0.2
RWES	0.712
RWEN	≤ 0.2
RWEA	0.301
RWEK	≤ 0.2
RWEF	≤ 0.2
RWEI	≤ 0.2
RWEC	0.556
RWEM	≤ 0.2
RWEG	0.563
DQQE	≤ 0.2
CPRM	≤ 0.2
KRDI	≤ 0.2
DGLW	≤ 0.2
SLYE	≤ 0.2
NVQI	≤ 0.2
QQQV	≤ 0.2
